Laboratory results: PubChem BioAssay
Active and inactive are the calls of the source.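 The calls were made as follows, unless noted: active = inhibition above 54%, about 3 SD of non-fluorescent compounds; inactive = the rest.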

Tests used:
[1] = inhibitors of CD8+ T cell-vesicle binding, pilot screen, LFA-1/ICAM-1 modulator project, MLPCN validation set, flow cytometry (AID 2523;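 active = response below a set limit, under 55% cells CD8-positive and vesicle-bound, and CD8 cells' 90th-percentile brightness under 279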;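 as to vesicle binding response: mean PE anti-B7-1 fluorescence of CD8+ cells relative to row control; 100% = QL9-loaded vesicles with DMSO vehicle in the same plate row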); details: 2C mouse CD8+ T cells, at 7 µM, stronger effect = lower value; double positive events: measured here: CD8+/vesicle+ event percentage
[2] = molecular target: Integrin beta-1 (Homo sapiens) + Integrin alpha-4 (Homo sapiens) (UniProt P13612+P05556); experiment: inhibition of HUTS-21 binding to VLA-4, pilot screen, VLA-4 allosteric modulator project, U937 cells, HUTS-21 mAb, flow cytometry, validation set (AID 2674;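 active = inhibition above 50%, about 3 SD of the validation set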;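 also: antibody binding induced by the VLA-4 ligand LDV present at three times its Kd; 0% = LDV ligand with antibody and no compound and 100% = antibody without LDV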); details: HUTS-21 LIBS mAb binding, at 6.7 µM, stronger effect = higher value, binding induced by LDV ligand
[3] = superoxide lowering in aged yeast cells, pilot screen, validation compound set (AID 2706;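 active = superoxide response below 65% of plate, a cut near 3 SD across the whole screen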;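 also: yeast exposed to compound for one week at 30 degrees C before staining; 100% = mean of all compound wells on the same plate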); details: S. cerevisiae aging, superoxide DHE fluorescence; at 10 µM, stronger effect = lower value
[4] = molecular target: Beta-adrenergic receptor kinase 1 (Homo sapiens) (UniProt P25098); experiment: GRK2 binders displacing RNA aptamer, biochemical, validation, human GRK2, bead flow cytometry (AID 488806;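 active = aptamer binding inhibition above 30%, about 3 SD of noise from non-fluorescent compounds; inactive = inhibition at or below 30%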); details: bead-bound GRK2, FAM-aptamer displacement, at 10 µM, stronger effect = higher value
[5] = molecular target: Beta-2 adrenergic receptor (Homo sapiens) (UniProt P07550); experiment: beta2AR agonists driving receptor internalization, pilot screen, cell-based, FAP fluorogen, flow cytometry, validation set (AID 504459;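 active = percent response above 42, roughly 3 SD of non-fluorescent test compounds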;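 also: agonist-driven loss of surface beta2AR via internalization measured by FAP dye flow cytometry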); details: Am2.2-beta2AR cells, FAP surface receptor flow cytometry; at 10 µM; stronger effect = higher value
[6] = molecular target: AP-2 complex subunit beta (Homo sapiens) (UniProt P63010); experiment: inhibitors of arrestin peptide binding to AP2, pilot screen, biochemical, validation set, GST-AP2 beads, flow cytometry (AID 504541); details: FITC arrestin peptide, at 10 µM, stronger effect = higher value, AP2 beta2 appendage fragment, R879A mutant;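 also: AP2 carries R879A mutation and is captured from E. coli lysate; bead-bound FITC arrestin peptide fluorescence measuring arrestin peptide binding to AP2; 0% = DMSO wells and 100% = excess unlabeled arrestin peptide control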
[7] = yeast V-ATPase proton transport modulators, S. cerevisiae, pHLuorin, HTS validation (AID 504600; in the data active = response above about 15%;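 also: plate controls were DMSO for no effect and reference compound for full effect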); details: S. cerevisiae pHLuorin cytosolic pH, at 10 µM, stronger effect = higher value
[8] = test system: anti-desmoglein-3 scFv antibody binding to human DSG3; experiment: inhibitors of anti-DSG3 scFv binding to DSG3, pilot screen, biochemical, validation compound set, bead-based, flow cytometry (AID 588368;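 active = binding below the plate cutoff, the plate median minus 3 SD, with a reading above zero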;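 also: signal is the median channel fluorescence of bead-bound GFP antibody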); details: Protein G beads, DSG3-Fc, scFv-GFP binding, at 10 µM, stronger effect = lower value
[9] = inhibitors of fungal efflux pumps CDR1, CDR2, MDR1, pilot screen, validation compound set, multiplex, phenotypic (AID 588506;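 active = efflux inhibition above 0.42, the validation set average plus 4 SD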;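 also: Nile Red retained in cells so higher fluorescence means more efflux inhibition; 0 = negative control wells and 1 = enniatin B 25 µM full block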); details: S. cerevisiae pump-expressing triplex, Nile Red efflux flow cytometry; at 10 µM; stronger effect = higher value; the pumps come from Candida albicans
[10] = molecular target: ATP-binding cassette sub-family B member 6 (Homo sapiens) (UniProt Q9NP58); experiment: ABCB6 transporter inhibitors, pilot screen, K562-ABCB6 cells, flow cytometry, validation set (AID 588550;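 active = inhibition above the screen-wide mean plus 3 SD, about 51%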;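 also: 0% = DMSO wells and 100% = benzethonium chloride 70 µM positive control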); details: K562-ABCB6 porphyrin accumulation, 1 h, at 10 µM, stronger effect = higher value
[11] = promoters of myeloid differentiation in arrested cells, primary screen, cell-based, GFP/MAC1 double positive, flow cytometry, validation set (AID 588685;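 active = differentiation response of at least 50%, scaled between solvent and reference control, from cells with both markers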;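 also: compound exposure lasts four days before antibody staining and flow analysis; 0% = DMSO wells and 100% = 5 µM fulvestrant positive control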); details: ER-HoxA9 marrow cells, stronger effect = higher value, normalized: vehicle 0, fulvestrant 100

Beta-adrenergic receptor kinase 1 (Homo sapiens), sequence (P25098 whole entry, looked up): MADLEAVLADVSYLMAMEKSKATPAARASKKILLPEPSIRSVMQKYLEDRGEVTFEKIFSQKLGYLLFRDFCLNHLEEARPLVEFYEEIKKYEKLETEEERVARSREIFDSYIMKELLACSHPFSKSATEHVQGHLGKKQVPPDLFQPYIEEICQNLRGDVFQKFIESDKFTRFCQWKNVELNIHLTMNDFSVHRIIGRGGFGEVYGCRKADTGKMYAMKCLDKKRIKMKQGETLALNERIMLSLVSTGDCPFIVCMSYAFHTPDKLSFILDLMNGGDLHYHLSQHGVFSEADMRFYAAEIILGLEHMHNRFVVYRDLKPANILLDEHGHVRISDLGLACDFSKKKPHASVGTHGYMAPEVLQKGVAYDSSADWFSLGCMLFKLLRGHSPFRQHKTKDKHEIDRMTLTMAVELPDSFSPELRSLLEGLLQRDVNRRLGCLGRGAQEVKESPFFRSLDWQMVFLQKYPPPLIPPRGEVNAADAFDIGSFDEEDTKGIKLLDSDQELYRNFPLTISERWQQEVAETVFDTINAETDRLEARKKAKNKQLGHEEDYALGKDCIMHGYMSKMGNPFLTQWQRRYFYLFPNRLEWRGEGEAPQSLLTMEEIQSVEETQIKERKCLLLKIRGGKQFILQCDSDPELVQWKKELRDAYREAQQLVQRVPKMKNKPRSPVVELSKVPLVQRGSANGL
AP-2 complex subunit beta (Homo sapiens), sequence (P63010 whole entry, looked up, the tested form may be a part, one chain of several): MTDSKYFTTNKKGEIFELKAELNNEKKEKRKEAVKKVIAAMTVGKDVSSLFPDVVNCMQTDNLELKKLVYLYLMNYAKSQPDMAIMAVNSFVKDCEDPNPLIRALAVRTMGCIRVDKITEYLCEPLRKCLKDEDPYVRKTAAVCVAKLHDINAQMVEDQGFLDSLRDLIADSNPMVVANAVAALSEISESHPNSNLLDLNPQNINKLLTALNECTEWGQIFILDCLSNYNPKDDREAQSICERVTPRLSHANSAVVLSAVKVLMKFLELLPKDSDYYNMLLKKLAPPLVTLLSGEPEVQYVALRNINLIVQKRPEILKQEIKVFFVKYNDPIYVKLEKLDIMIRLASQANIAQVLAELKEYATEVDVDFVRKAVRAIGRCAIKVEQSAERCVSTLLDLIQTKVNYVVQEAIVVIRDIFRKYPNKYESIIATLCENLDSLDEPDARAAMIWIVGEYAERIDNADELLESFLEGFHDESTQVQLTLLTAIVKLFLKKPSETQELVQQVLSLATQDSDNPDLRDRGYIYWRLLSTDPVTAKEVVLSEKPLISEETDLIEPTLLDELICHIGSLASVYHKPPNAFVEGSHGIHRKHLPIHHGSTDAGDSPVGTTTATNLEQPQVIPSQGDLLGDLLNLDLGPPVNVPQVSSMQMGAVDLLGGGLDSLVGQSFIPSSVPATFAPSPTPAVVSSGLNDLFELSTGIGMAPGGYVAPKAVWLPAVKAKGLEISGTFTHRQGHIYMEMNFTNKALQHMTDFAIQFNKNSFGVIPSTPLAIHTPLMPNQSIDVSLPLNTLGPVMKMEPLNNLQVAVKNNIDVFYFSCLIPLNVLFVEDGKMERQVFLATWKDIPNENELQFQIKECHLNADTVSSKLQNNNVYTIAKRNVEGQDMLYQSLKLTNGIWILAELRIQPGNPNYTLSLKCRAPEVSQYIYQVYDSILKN
Integrin beta-1 (Homo sapiens) + Integrin alpha-4 (Homo sapiens), sequence (P05556 whole entry, looked up): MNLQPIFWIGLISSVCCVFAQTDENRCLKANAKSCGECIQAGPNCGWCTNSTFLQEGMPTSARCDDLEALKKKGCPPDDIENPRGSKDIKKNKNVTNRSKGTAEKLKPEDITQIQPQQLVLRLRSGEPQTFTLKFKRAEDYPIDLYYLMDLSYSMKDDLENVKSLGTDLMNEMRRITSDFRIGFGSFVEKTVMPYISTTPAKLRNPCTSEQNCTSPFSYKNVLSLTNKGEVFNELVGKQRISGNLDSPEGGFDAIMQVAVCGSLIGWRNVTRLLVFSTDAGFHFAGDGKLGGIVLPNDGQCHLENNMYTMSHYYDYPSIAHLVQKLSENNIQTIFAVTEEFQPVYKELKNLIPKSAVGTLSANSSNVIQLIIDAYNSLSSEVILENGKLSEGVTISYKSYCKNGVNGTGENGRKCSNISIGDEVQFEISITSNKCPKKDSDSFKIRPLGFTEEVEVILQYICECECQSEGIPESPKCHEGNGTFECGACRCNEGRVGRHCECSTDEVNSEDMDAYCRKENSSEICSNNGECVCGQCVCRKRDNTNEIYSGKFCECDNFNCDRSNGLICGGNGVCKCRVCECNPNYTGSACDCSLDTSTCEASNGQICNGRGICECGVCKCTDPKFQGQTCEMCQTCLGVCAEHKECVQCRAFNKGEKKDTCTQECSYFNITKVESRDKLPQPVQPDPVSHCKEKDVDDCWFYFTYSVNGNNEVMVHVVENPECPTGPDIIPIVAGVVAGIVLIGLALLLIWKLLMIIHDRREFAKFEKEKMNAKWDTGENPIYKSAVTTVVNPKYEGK
Integrin beta-1 (Homo sapiens) + Integrin alpha-4 (Homo sapiens), sequence (P13612 whole entry, looked up): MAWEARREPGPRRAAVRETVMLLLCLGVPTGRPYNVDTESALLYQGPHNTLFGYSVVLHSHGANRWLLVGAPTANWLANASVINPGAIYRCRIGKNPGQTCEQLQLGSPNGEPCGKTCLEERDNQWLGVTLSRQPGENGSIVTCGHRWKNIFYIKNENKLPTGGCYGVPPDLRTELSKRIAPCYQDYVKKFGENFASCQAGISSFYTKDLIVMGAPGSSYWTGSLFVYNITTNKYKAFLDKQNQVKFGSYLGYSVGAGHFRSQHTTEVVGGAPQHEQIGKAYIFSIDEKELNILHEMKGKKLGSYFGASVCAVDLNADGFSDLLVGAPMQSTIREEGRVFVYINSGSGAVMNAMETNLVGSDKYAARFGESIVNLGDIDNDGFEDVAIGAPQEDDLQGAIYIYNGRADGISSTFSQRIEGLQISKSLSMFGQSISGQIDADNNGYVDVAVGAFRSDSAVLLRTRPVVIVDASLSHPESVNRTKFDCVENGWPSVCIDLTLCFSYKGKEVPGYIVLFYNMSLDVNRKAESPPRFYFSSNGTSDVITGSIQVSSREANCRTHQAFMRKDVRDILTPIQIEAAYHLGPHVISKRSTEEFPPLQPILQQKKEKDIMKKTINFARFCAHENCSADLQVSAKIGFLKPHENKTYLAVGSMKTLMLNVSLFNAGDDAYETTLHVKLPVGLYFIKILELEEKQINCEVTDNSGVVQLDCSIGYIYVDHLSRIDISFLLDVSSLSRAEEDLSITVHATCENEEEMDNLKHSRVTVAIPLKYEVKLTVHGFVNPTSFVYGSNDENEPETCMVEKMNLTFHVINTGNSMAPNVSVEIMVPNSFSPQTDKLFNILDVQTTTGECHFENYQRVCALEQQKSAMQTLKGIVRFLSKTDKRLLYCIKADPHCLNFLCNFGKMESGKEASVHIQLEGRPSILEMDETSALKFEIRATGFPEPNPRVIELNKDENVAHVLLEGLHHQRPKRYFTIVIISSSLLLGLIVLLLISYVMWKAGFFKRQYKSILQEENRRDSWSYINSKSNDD
Beta-2 adrenergic receptor (Homo sapiens), sequence (P07550 whole entry, looked up, the tested form may be a part): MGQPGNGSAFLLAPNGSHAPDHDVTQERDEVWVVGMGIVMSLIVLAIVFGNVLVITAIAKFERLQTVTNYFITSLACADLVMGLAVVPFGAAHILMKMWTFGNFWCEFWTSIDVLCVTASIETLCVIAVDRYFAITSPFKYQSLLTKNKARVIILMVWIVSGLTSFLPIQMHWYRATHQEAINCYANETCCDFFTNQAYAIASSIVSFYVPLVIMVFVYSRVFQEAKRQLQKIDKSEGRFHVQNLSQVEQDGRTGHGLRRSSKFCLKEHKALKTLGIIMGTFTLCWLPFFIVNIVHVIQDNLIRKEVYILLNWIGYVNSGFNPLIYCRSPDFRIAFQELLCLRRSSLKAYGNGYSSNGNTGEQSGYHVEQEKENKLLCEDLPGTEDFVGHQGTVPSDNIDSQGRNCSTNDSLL
ATP-binding cassette sub-family B member 6 (Homo sapiens), sequence (Q9NP58 whole entry, looked up): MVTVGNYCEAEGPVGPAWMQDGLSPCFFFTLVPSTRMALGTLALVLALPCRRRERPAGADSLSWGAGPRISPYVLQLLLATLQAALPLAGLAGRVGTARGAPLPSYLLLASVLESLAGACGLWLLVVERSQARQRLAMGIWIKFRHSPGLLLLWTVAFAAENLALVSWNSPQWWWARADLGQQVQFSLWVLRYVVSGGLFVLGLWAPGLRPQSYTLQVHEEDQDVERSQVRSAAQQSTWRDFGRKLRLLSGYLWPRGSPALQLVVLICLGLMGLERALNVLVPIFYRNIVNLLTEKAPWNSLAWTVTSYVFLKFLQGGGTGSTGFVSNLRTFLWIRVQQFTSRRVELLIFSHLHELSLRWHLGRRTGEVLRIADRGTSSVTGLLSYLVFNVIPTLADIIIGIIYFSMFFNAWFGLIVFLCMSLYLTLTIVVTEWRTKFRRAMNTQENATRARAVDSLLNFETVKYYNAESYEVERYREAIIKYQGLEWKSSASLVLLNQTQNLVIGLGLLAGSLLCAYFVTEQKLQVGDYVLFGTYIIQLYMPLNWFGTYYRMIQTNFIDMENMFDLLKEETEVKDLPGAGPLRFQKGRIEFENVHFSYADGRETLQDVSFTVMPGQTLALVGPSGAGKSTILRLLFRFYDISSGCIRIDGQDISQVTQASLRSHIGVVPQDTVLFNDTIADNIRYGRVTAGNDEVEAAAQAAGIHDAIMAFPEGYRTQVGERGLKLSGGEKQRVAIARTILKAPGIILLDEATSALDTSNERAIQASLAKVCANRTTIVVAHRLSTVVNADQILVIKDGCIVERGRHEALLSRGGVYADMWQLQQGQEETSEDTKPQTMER

CCN(CC)CCNC(=O)c1cc(S(C)(=O)=O)ccc1OC
58.8%: double positive events [1]
inactive: vesicle binding response [1] 219% | inhibition [2] -1.79% | superoxide response (% of plate) [3] 88.3% | aptamer binding inhibition [4] 4% | response [5] 4.46% | inhibition [6] -1.05% | response [7] 4.62% | binding (% of control) [8] 101% | efflux inhibition (fraction of control) [9] -0.28 | inhibition [10] 5% | differentiation response [11] -5.6%

Nc1ccc2[nH]ncc2c1
active: efflux inhibition (fraction of control) [9] 0.73 | differentiation response [11] 87.2%
62.1%: double positive events [1]
inactive: vesicle binding response [1] 174% | inhibition [2] -8.62% | superoxide response (% of plate) [3] 110% | aptamer binding inhibition [4] 12% | response [5] 20.4% | inhibition [6] 11.5% | response [7] 1.54% | binding (% of control) [8] 104% | inhibition [10] -7%

CC1(C)CC(=O)C(C2(O)C(=O)Nc3ccccc32)CO1 (stereo unspecified)
inactive: vesicle binding response [1] 183% | inhibition [2] 11.7% | superoxide response (% of plate) [3] 92.3% | aptamer binding inhibition [4] 3% | response [5] 7.56% | inhibition [6] 0.15% | response [7] 2.36% | binding (% of control) [8] 105% | efflux inhibition (fraction of control) [9] 0.12 | inhibition [10] 12% | differentiation response [11] -16.8%
69%: double positive events [1]

CC(C)C1Cc2[nH]c(=O)c(C(=O)O)cc2CO1 (stereo unspecified)
inactive: vesicle binding response [1] 1810% | inhibition [2] 25.5% | superoxide response (% of plate) [3] 95.9% | aptamer binding inhibition [4] 4% | response [5] -2.38% | inhibition [6] -1.16% | response [7] -0.04% | binding (% of control) [8] 94.2% | efflux inhibition (fraction of control) [9] -0.1 | inhibition [10] 10% | differentiation response [11] 3.18%
64.9%: double positive events [1]

COc1ccc(CCNC(=O)CC(c2ccccc2)c2cccc(C)c2O)cc1OC (stereo unspecified)
62.6%: double positive events [1]
inactive: vesicle binding response [1] 190% | inhibition [2] 16.2% | superoxide response (% of plate) [3] 96.3% | aptamer binding inhibition [4] 1% | response [5] 5.7% | inhibition [6] -1.67% | response [7] 1.13% | binding (% of control) [8] 101% | efflux inhibition (fraction of control) [9] -0.46 | inhibition [10] 10% | differentiation response [11] -3.28%

COC(=O)c1cc(C(=O)NCCC(C)C)cc([N+](=O)[O-])c1
57.8%: double positive events [1]
inactive: vesicle binding response [1] 229% | inhibition [2] 2.3% | superoxide response (% of plate) [3] 112% | aptamer binding inhibition [4] 4% | response [5] 7.63% | inhibition [6] -12% | response [7] 2.1% | binding (% of control) [8] 94.5% | efflux inhibition (fraction of control) [9] -0.13 | inhibition [10] 3% | differentiation response [11] -15.2%

Cn1c2ccc(CC(=O)O)cc2c2cc(CC(=O)O)ccc21
inactive: vesicle binding response [1] 244% | inhibition [2] 10.5% | superoxide response (% of plate) [3] 92.3% | aptamer binding inhibition [4] 3% | response [5] -8.9% | inhibition [6] 2.08% | response [7] 1.83% | binding (% of control) [8] 101% | efflux inhibition (fraction of control) [9] -0.21 | inhibition [10] 6% | differentiation response [11] 8.8%
61.4%: double positive events [1]

O=C1CCCCCN1Cc1ccccc1
62.4%: double positive events [1]
inactive: vesicle binding response [1] 208% | inhibition [2] 3.67% | superoxide response (% of plate) [3] 97.2% | aptamer binding inhibition [4] 7% | response [5] -1.56% | inhibition [6] -4.78% | response [7] 5.84% | binding (% of control) [8] 101% | efflux inhibition (fraction of control) [9] -0.24 | inhibition [10] 5% | differentiation response [11] 8.8%

O[C@@H](CNC[C@H](O)c1ccccc1)c1ccccc1
inactive: vesicle binding response [1] 156% | inhibition [2] -27.7% | superoxide response (% of plate) [3] 99.8% | aptamer binding inhibition [4] -3% | inhibition [6] 9.85% | response [7] 0.68% | binding (% of control) [8] 102% | efflux inhibition (fraction of control) [9] 0.01 | inhibition [10] 1% | differentiation response [11] 21.6%
62.7%: double positive events [1]
active: response [5] 43.5%

O=C1c2ccccc2C(=O)C1c1ccccc1
inactive: vesicle binding response [1] 512% | inhibition [2] 3.14% | superoxide response (% of plate) [3] 95.2% | aptamer binding inhibition [4] 7% | response [5] -32.5% | inhibition [6] -6.92% | response [7] -0.31% | binding (% of control) [8] 102% | efflux inhibition (fraction of control) [9] 0 | inhibition [10] 4% | differentiation response [11] -5.97%
67%: double positive events [1]

CCN1C(=O)C(CC(=O)Nc2ccc(F)cc2)N(Cc2ccc3c(c2)OCO3)C1=S (stereo unspecified)
inactive: vesicle binding response [1] 124% | inhibition [2] 7.76% | superoxide response (% of plate) [3] 101% | aptamer binding inhibition [4] 0% | response [5] 22.9% | inhibition [6] -7.91% | response [7] 0.48% | binding (% of control) [8] 107% | inhibition [10] 4%
active: efflux inhibition (fraction of control) [9] 0.44 | differentiation response [11] 58.4%
56.3%: double positive events [1]

COc1cccc(OC2OC3COC(C)(C)OC3C(O)C2NC(C)=O)c1 (stereo unspecified)
63.6%: double positive events [1]
inactive: vesicle binding response [1] 203% | inhibition [2] 5.61% | superoxide response (% of plate) [3] 97.8% | aptamer binding inhibition [4] 2% | response [5] 2.82% | inhibition [6] 2.96% | response [7] 6.08% | binding (% of control) [8] 103% | efflux inhibition (fraction of control) [9] 0.1 | inhibition [10] 30% | differentiation response [11] -11.9%

COc1ccc(/C=N\NC(=O)CCc2c(C)n[nH]c2C)c(OC)c1OC
inactive: vesicle binding response [1] 151% | inhibition [2] -3.16% | superoxide response (% of plate) [3] 111% | aptamer binding inhibition [4] 2% | response [5] 3.8% | inhibition [6] 7.15% | response [7] -0.97% | binding (% of control) [8] 102% | efflux inhibition (fraction of control) [9] -0.21 | inhibition [10] 4% | differentiation response [11] 4%
60.3%: double positive events [1]
